Experimental findings from PubChem BioAssay (Tox21) are described below.

Assay [1] can be described thus: qHTS assay to identify small molecule antagonists of the peroxisome proliferator-activated receptor gamma (PPARg) signaling pathway - cell viability counter screen (AID 743194). Further: nearly all actives have a fitted effect of over 55% in size. Further: potency means the concentration at half of the fitted maximal effect. Put shortly:
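PPARg-UAS-bla HEK293H cells were plated, rested 5 h at 37 C, then treated with compounds plus rosiglitazone (50 nM final) for 17 h at 37 C; viability was then read by CellTiter-Glo luminescence after 30 min at room temperature.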

The nature of assay [2]: qHTS assay for small molecule activators of the heat shock response signaling pathway - cell viability counter screen (AID 743209). Further: nearly all actives have a fitted effect of over 50% in size. Further: potency means the concentration at half of the fitted maximal effect. In outline: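 HSE-bla HeLa cells plated overnight, then exposed to Tox21 compounds (23 nL in DMSO) for 5 h at 37 C. After the bla reporter read, CellTiter-Glo was added in the same wells and luminescence read after 30 min at room temperature.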

The nature of assay [3]: qHTS assay for small molecule activators of the heat shock response signaling pathway (AID 743210; active means well fitted activation curve with a large enough effect in the signal ratio in the repeat runs, with a control signal flat, not every such curve was filed as active; the % refers to the signal ratio;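 further: HeLa cells with beta-lactamase reporter driven by heat shock elements; series mostly up to about 63 µM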). In outline: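 Reporter gene assay: HeLa cells stably bearing an HSE-bla construct, compound treatment 5 h at 37 C, LiveBLAzer substrate 2.5 h at RT, fluorescence intensity.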
(In general: Quantitative high-throughput screening tests each substance at several concentrations.)

Assay [4] is described as follows: qHTS assay to identify small molecule agonists of the peroxisome proliferator-activated receptor delta (PPARd) signaling pathway - cell viability counter screen (AID 743211). Further: nearly all actives have a fitted effect of over 55% in size. Further: potency means the concentration at half of the fitted maximal effect. Put shortly:
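Read-out: CellTiter-Glo luminescence, 30 min RT, measured in the same wells as the beta-lactamase reporter. Cells: GeneBLAzer PPAR delta UAS-bla HEK293H, 3000 cells/well, compound exposure 17 h at 37C.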

Assay [5] is described as follows: qHTS assay to identify small molecule antagonists of the peroxisome proliferator-activated receptor delta (PPARd) signaling pathway - cell viability counter screen (AID 743213). Further: nearly all actives have a fitted effect of over 50% in size. Further: potency means the concentration at half of the fitted maximal effect. In outline:
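HEK293H cells with the PPARd UAS-bla reporter, co-treated 17 h at 37 C with compounds and L165041 (300 nM final), were lysed with CellTiter-Glo. Luminescence indicated viable cell content.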

A short description of assay [6]: qHTS assay to identify small molecule agonists of the farnesoid-X-receptor (FXR) signaling pathway - cell viability counter screen (AID 743218). Further: nearly all actives have a fitted effect of over 45% in size. Further: potency means the concentration at half of the fitted maximal effect. Put shortly:
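FXR-UAS-bla HEK 293T cells exposed to compounds for 16 h at 37C. Cytotoxicity read in the same wells by CellTiter-Glo luminescence after 30 min at room temperature, following the beta-lactamase FRET read.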

Assay [7] can be described thus: qHTS assay to identify small molecule antagonists of the farnesoid-X-receptor (FXR) signaling pathway - cell viability counter screen (AID 743221; active means well fitted cell-killing curve with a large enough effect in the repeat runs, not every such curve was filed as active; further: nearly all actives have a fitted effect of over 50% in size; further: potency means the concentration at half of the fitted maximal effect). Put shortly: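 HEK 293T FXR-bla cells, 5 h pre-incubation; compound + CDCA 50 uM final, 16 h, 37 C; beta-lactamase FRET read first, then CellTiter-Glo luminescence, 30 min RT.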
For assay [8], the target named is Aryl hydrocarbon receptor (Homo sapiens) (UniProt P35869). The experiment in a line: qHTS assay to identify small molecule that activate the aryl hydrocarbon receptor (AhR) signaling pathway (AID 743085). Further: nearly all actives have a fitted effect of over 15% in size. Further: potency means the concentration at half of the fitted maximal effect.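 On activation: HG2L7.5c1 human HepG2 liver cells with stably integrated DRE-driven firefly reporter; series mostly up to about 70 µM.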 Put shortly:
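Luminescence read-out: ONE-Glo reagent, 30 min at room temperature, in HG2L7.5c1 HepG2 reporter cells treated 24 h at 37C. Viability was measured beforehand by CellTiter-Fluor fluorescence after 30 min at 37C.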

The target of assay [9] is Peroxisome proliferator-activated receptor gamma (Homo sapiens) (UniProt P37231). Description: qHTS assay to identify small molecule agonists of the peroxisome proliferator-activated receptor gamma (PPARg) signaling pathway (AID 743094; active means well fitted activation curve with a large enough effect in the signal ratio in the repeat runs, not every such curve was filed as active; the % refers to the signal ratio). In outline: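 GeneBLAzer PPARg UAS-bla HEK293H cells were plated, rested 5 h, then exposed to compounds for 17 h at 37C. Beta-lactamase activity was read by LiveBLAzer B/G FRET substrate fluorescence after 1 h at room temperature.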

Assay [10] in a line: qHTS assay for small molecule agonists of the antioxidant response element (ARE) signaling pathway - cell viability counter screen (AID 743203; calls by dose curve; further: nearly all actives have a fitted effect of over 55% in size; further: potency means the concentration at half of the fitted maximal effect). Put shortly: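 ARE-bla HepG2 cells were plated, rested 5 h at 37C/5% CO2, then exposed to compounds in DMSO for 16 h. Viability was read as CellTiter-Glo luminescence after 30 min at room temperature, in the same wells as the ARE screen.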

Assay [11] deals with Peroxisome proliferator-activated receptor delta (Homo sapiens) (UniProt Q03181). Description: qHTS assay to identify small molecule antagonists of the peroxisome proliferator-activated receptor delta (PPARd) signaling pathway (AID 743215; active means well fitted inhibition curve with a large enough effect in the signal ratio in the repeat runs, not every such curve was filed as active; the % refers to the signal ratio;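 further: cells stimulated with agonist L165041 at 300 nM final during compound exposure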; further: potency means the concentration at half of the fitted maximal effect). In outline: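 PPARd-bla HEK293H cells (UAS-bla reporter) preincubated 5 h, then given compound plus 300 nM final L165041 agonist for 17 h at 37 C. Beta-lactamase activity read by LiveBLAzer B/G FRET substrate fluorescence after 2 h at room temperature.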

Assay [12] has as its target Bile acid receptor (Homo sapiens) (UniProt Q96RI1). The experiment in a line: qHTS assay to identify small molecule agonists of the farnesoid-X-receptor (FXR) signaling pathway (AID 743220; active means well fitted activation curve with a large enough effect in the signal ratio in the repeat runs, not every such curve was filed as active; the % refers to the signal ratio). In outline: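 Beta-lactamase reporter under UAS control in GeneBLAzer FXR HEK 293T cells (5000/well) measured with LiveBLAzer FRET substrate after 2 h at room temperature. Compound exposure lasted 16 h at 37C.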

Assay [13] deals with Vitamin D3 receptor (Homo sapiens) (UniProt P11473). Description: qHTS assay to identify small molecule agonists of the vitamin D receptor (VDR) signaling pathway (AID 743222; calls by dose curve). Put shortly: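 VDR-bla cells plated 4 h at 37 C, then exposed to compounds for 16 h at 37 C. Beta-lactamase reporter activity measured by fluorescence after 2 h room-temperature loading with LiveBLAzer B/G FRET substrate.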

Assay [14] can be described thus: qHTS assay to identify small molecule that activate the aryl hydrocarbon receptor (AhR) signaling pathway - cell viability counter screen (AID 743086).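 Further: HepG2 liver cells carrying the AhR DRE luciferase reporter; series mostly up to about 70 µM; nearly all actives have a fitted effect of over 45% in size.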 In outline:
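HepG2-AhR-luc (HG2L7.5c1) cells, 4000/well, were preincubated 5 h at 37C, exposed to compound in qHTS format for 24 hr at 37C, then given CellTiter-Fluor for 30 min; viability was read as fluorescence in the reporter wells.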

Assay [15] concerns the target Peroxisome proliferator-activated receptor gamma (Homo sapiens) (UniProt P37231). The experiment in a line: qHTS assay to identify small molecule antagonists of the peroxisome proliferator-activated receptor gamma (PPARg) signaling pathway (AID 743191; calls by dose curve; further: nearly all actives have a fitted effect of over 30% in size; further: potency means the concentration at half of the fitted maximal effect). In outline:
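GeneBLAzer PPARg UAS-bla HEK293H cells carrying a UAS-driven beta-lactamase reporter were plated at 3000 cells/well, preincubated 5 h at 37C, then given compound for 17 h at 37C; LiveBLAzer B/G FRET substrate was read after 1 h at room temperature.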

Assay [16] is described as follows: qHTS assay for small molecule agonists of the antioxidant response element (ARE) signaling pathway (AID 743202; active means well fitted activation curve with a large enough effect in the signal ratio in the repeat runs, not every such curve was filed as active; the % refers to the signal ratio; further: potency means the concentration at half of the fitted maximal effect). Put shortly: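 Compounds delivered in DMSO to ARE-bla HepG2 cells (2,000 cells/well, pre-incubated 5 h) and left 16 h at 37 C. LiveBLAzer B/G FRET substrate then added for 2 h at RT before fluorescence reading.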
The target of assay [17] is Bile acid receptor (Homo sapiens) (UniProt Q96RI1). The experiment in a line: qHTS assay to identify small molecule antagonists of the farnesoid-X-receptor (FXR) signaling pathway (AID 743217; active means well fitted inhibition curve with a large enough effect in the signal ratio in the repeat runs, not every such curve was filed as active; the % refers to the signal ratio). Put shortly:
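FXR-UAS-bla HEK 293T cells (beta-lactamase reporter) given compound plus chenodeoxycholic acid (50 uM final), 16 h at 37C. LiveBLAzer B/G FRET substrate added for 2 h at room temperature; fluorescence read.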

Assay [18] concerns the target Vitamin D3 receptor (Homo sapiens) (UniProt P11473). Description: qHTS assay to identify small molecule antagonists of the vitamin D receptor (VDR) signaling pathway (AID 743223; active means well fitted inhibition curve with a large enough effect in the signal ratio in the repeat runs, not every such curve was filed as active; the % refers to the signal ratio). In outline: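 Beta-lactamase reporter read-out: FRET substrate fluorescence after 2 h at room temperature, following 16 h exposure of VDR-bla cells to test compound plus 3 nM (final) 1alpha,25-dihydroxyvitamin D3 agonist at 37C.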

The target of assay [19] is Peroxisome proliferator-activated receptor delta (Homo sapiens) (UniProt Q03181). Description: qHTS assay to identify small molecule agonists of the peroxisome proliferator-activated receptor delta (PPARd) signaling pathway (AID 743212; calls by dose curve). Put shortly: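 A PPARd-bla HEK293H line with beta-lactamase under an Upstream Activator Sequence is treated with compounds at 37 C. Substrate loading for 2 h at room temperature precedes the fluorescence measurement.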

Results filed as inconclusive are left out. Calls of active or inactive are those of the source. Unless noted, the call rests on the fitted dose curve; in most records, active means well fitted curve in the direction sought with a large enough effect in the repeat runs; inconclusive means weak or mixed curves; inactive means no such curve, though single readings can be large; an effect the other way counts as inactive or inconclusive.

Sequence of Peroxisome proliferator-activated receptor gamma (Homo sapiens) (P37231 whole entry, looked up): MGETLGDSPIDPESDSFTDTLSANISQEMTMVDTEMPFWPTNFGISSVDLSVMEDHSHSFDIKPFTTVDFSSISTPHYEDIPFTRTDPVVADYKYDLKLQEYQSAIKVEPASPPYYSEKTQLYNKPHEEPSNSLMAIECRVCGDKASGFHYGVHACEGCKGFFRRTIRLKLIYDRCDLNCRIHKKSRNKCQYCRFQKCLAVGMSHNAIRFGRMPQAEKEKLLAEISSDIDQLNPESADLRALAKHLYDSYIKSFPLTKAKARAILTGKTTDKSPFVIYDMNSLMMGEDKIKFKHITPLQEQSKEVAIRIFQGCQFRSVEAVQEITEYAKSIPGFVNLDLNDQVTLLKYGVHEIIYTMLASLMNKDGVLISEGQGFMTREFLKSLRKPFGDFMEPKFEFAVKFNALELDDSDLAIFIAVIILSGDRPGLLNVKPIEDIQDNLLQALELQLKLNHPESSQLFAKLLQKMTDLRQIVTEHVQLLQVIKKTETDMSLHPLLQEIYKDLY
Sequence of Aryl hydrocarbon receptor (Homo sapiens) (P35869 whole entry, looked up): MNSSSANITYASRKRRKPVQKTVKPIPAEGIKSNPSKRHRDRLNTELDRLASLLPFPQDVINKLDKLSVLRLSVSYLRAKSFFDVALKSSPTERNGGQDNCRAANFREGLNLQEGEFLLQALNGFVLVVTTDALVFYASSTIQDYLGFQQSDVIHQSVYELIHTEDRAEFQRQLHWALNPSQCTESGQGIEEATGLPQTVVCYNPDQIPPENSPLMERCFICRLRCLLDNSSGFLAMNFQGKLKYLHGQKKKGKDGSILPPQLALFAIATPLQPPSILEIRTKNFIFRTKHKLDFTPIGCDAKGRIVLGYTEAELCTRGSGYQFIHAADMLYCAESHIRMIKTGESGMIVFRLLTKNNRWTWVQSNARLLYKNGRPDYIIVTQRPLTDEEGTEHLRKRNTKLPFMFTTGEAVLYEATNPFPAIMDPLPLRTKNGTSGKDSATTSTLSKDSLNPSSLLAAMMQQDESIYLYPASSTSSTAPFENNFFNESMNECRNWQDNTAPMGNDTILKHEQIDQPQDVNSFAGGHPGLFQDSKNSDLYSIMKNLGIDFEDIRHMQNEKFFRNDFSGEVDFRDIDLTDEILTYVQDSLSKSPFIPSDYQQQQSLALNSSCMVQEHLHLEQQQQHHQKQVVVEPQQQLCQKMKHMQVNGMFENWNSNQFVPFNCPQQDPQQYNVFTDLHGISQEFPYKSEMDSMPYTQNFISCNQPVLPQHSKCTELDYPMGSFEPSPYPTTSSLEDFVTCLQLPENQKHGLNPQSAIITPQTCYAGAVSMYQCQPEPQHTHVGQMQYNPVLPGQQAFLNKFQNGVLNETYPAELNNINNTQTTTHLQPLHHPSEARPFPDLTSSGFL
Sequence of Peroxisome proliferator-activated receptor delta (Homo sapiens) (Q03181 whole entry, looked up): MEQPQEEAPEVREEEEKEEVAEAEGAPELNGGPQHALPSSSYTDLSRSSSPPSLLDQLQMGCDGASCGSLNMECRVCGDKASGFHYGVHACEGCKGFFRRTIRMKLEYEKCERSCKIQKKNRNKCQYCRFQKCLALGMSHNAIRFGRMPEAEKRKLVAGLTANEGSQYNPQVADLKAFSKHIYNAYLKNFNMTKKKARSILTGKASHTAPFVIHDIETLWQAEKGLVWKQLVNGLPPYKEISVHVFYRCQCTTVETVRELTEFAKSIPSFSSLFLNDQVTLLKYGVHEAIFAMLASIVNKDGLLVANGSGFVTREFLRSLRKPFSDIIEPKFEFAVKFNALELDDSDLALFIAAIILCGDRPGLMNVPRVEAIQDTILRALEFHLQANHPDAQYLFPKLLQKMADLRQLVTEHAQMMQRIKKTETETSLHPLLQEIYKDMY
Sequence of Bile acid receptor (Homo sapiens) (Q96RI1 whole entry, looked up): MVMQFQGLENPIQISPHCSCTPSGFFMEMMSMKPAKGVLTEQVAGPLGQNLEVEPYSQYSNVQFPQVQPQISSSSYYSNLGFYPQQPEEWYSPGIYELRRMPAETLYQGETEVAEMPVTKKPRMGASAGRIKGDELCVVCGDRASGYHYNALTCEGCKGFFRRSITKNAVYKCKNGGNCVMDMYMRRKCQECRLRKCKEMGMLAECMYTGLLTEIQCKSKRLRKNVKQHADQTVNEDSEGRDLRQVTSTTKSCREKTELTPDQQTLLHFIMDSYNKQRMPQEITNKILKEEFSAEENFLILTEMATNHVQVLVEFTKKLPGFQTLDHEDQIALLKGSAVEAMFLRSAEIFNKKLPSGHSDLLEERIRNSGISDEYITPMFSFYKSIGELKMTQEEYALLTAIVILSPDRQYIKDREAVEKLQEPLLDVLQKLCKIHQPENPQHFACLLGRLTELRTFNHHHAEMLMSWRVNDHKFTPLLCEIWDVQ
Sequence of Vitamin D3 receptor (Homo sapiens) (P11473 whole entry, looked up): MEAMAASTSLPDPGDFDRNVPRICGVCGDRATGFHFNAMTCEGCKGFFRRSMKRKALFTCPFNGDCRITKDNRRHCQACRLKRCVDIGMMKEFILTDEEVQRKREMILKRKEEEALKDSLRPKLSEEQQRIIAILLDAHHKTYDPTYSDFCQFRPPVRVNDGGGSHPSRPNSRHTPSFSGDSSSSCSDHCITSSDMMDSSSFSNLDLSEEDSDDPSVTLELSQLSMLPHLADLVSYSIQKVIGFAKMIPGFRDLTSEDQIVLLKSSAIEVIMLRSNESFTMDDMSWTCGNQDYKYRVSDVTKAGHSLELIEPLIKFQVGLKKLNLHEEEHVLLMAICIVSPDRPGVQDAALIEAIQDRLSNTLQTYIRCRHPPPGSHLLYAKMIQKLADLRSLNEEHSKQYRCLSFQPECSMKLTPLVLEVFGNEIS

As to `NC1(c2ccc(-c3nc4ccn5c(=O)[nH]nc5c4cc3-c3ccccc3)cc2)CCC1`, the Potency was 4.22 µM (active) in assay [1]; 26.6 µM (active) in assay [4]; 15 µM (active) in assay [5]; 26.6 µM (active) in assay [6]; 33.5 µM (active) in assay [7]. Besides, the Potency result in [2] and in [3] was “inactive” each time.
With `O=C(Nc1ccc(Cl)cc1)Nc1ccc(Cl)c(C(F)(F)F)c1`, the Potency entry in assay [8], in assay [9] and in assay [12] was “inactive” throughout. Besides, the Potency in assay [1] was 8.41 µM (active); in [10] it was 16.8 µM (active); in assay [2], 9.44 µM (active); in assay [4], 13.3 µM (active); in assay [11], 26.6 µM (active); in assay [7], 16.8 µM (active).
Regarding `O=C1NC2CCCCN2C12CCN(CCCN1c3ccccc3CCc3ccc(Cl)cc31)CC2` (configuration not stated), the Potency in assay [8] was 13.3 µM (active); in assay [1] it was 26.6 µM (active); in assay [10], 29.8 µM (active); in assay [2] it was 29.8 µM (active); in assay [4], 29.8 µM (active); in assay [5], 26.6 µM (active). Moreover, the Potency in assay [11] and in [7] was 29.8 µM (active) in each case. In addition, the Potency entry in [12] and in [13] was “inactive” throughout.
On to `CC(C)(C)c1cc(/C=C2\SC(=N)NC2=O)cc(C(C)(C)C)c1O`, for which, in [8], the Potency result is “inactive”. In addition, the Potency in assay [1] was 43.6 µM (active); in [10], 24.3 µM (active); in [2], 43.6 µM (active); in assay [4], 21.9 µM (active); in [5] it was 54.9 µM (active); in assay [6], 43.6 µM (active).
Take `CCCCCCCCCCOCC(O)CN` (configuration not stated): the Potency result in assay [14] and in [15] was “inactive” each time. Also, the Potency is 26.6 µM (active) in [4], 29.8 µM (active) in assay [5] and 33.5 µM (active) in [6].
As for `C=CC(=O)OCCC#N`, the Potency entry in assay [8], in [14], in assay [10], in [4], in assay [5] and in [11] was “inactive” each time. Moreover, the Potency entry in assay [17], in assay [6], in assay [12], in [7], in assay [13] and in [18] was “inactive” each time. The Potency in assay [16] is 34.6 µM (active).
Consider `NC(=O)C(=O)N/N=C/c1ccc([N+](=O)[O-])o1`, for which the Potency entry in assay [14], in assay [9], in [1], in assay [10], in [4] and in [5] was “inactive” each time. Further, the Potency entry in [11], in [6] and in assay [7] was “inactive” each time. Further, the Potency in [16] is 29.8 µM (active). In addition, the molecule was classed as inactive in [19].
Regarding `CN1CCN(C2Cc3ccccc3Sc3ccc(Cl)cc32)CC1` (configuration not stated), the Potency entry in assay [8], in assay [12] and in [18] was “inactive” each time. Also, the Potency in assay [15] was 29.8 µM (active); in [1] it was 29.8 µM (active); in assay [10] it was 29.8 µM (active); in assay [4] it was 26.6 µM (active); in [6], 26.6 µM (active); in assay [7] it was 29.8 µM (active). The outcome in assay [19] was inactive.
